Source: the supplement of paper PMC6555819

Key:
Assay in all cases: PBM binding z-score (relative to random genomic background probes); higher = stronger binding; sequences stand for … in GC…GCGATTGACAGCGTAGAATGAAGG
[1] = tested on: PPARg:RXRa DBDmut IVT, anti-RXR (DBD mutation: RXRa K156A/R161A, NR concentration 270 nM, RXRa partner concentration 90 nM)
Procedure, shortened: (§1)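 Binding buffer was PBS pH 7.4 with 2% milk, 0.02% Triton X-100, 1 mM DTT, 0.2 mg/mL BSA and 0.4 mg/ml salmon testes DNA. In it, ligand-free nuclear receptor dimers were incubated 1 h on custom Agilent 4×180K protein-binding microarrays carrying double-stranded probes. Antibodies against each partner (one per run) detected binding, and z-scores were calculated against random background probes after regression normalization of scanned fluorescence.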

[2] = tested on: PPARg:RXRa IVT, anti-PPARg (NR concentration 270 nM, RXRa partner concentration 90 nM)
Procedure, shortened: as §1

[3] = tested on: PPARg DBDmut:RXRa IVT, anti-PPARg (DBD mutation: PPARg1 K132A/R137A, NR concentration 270 nM, RXRa partner concentration 90 nM)
Procedure, shortened: as §1

[4] = tested on: PPARg DBDmut IVT, anti-PPARg (DBD mutation: PPARg1 K132A/R137A, NR concentration 270 nM)
Procedure, shortened: as §1

[5] = tested on: PPARg homodimer (NR concentration 180 nM)
Procedure, shortened: as §1

[6] = tested on: PXR:RXRa (NR concentration 270 nM, RXRa partner concentration 90 nM)
Procedure, shortened: as §1

[7] = tested on: PXR homodimer (NR concentration 270 nM)
Procedure, shortened: as §1

[8] = tested on: RARa:RXR (NR concentration 270 nM, RXRa partner concentration 90 nM)
Procedure, shortened: as §1

[9] = tested on: RARa homodimer (NR concentration 270 nM)
Procedure, shortened: as §1

[10] = tested on: RARb:RXRa (NR concentration 270 nM, RXRa partner concentration 90 nM)
Procedure, shortened: as §1

Sequence	PBM binding z-score [1]	PBM binding z-score [2]	PBM binding z-score [3]	PBM binding z-score [4]	PBM binding z-score [5]	PBM binding z-score [6]	PBM binding z-score [7]	PBM binding z-score [8]	PBM binding z-score [9]	PBM binding z-score [10]
CCTTACGGGTCAAGGTTAAAGCACGGGTGGTACG	1.83	3.82	0.996	0.275	3.27	3.65	0.419	4.78	1.39	4.12
CAAACTATGTCACAGAGGTCAAAGTCCGTGCGTA	5.08	5.55	0.905	0.872	3.02	5.88	3.31	5.97	1.58	4.19
TAGCCTAGGTCAGATCGGGTCAGTATACGCTATA	0.599	2.06	-0.409	0.264	0.633	4.16	-0.399	2.21	-0.275	3.55
TCTAGCAGGCCAGAGGGTCACTCGAGAGGTACGG	0.838	0.906	-0.167	-1.13	0.221	1.24	-0.669	2.4	-0.335	2.19
ATCCCTAGGTAAAAGTTCAGTGAATCCCGAGGAT	-0.636	1.17	-0.0921	0.662	0.927	1.97	1.19	1.18	0.513	2.16
TCTTGTAGATCAATAGAGGTCAAGAAAGTGCGCT	1.9	2.9	1.22	0.341	1.79	5.53	1.38	4.29	0.852	3.26
GCATATAGGTAATACAAGTTGAAAGTCCGATTGT	4.35	2.61	1.06	0.954	0.423	0.787	0.733	0.761	0.554	0.148
ACTATTAGTTGACTTTGGGCAACCGATACGACGC	-0.00927	0.141	1.83	1.67	0.55	0.0456	0.199	0.481	0.975	0.454
TGACCAAGGTGAAAGGTCGTTGATGCACGCCTTG	2.01	4.8	0.518	-0.282	1.58	3.75	-0.00693	5.22	-0.166	3.03
CCTACGGGGCCATTCAGAGGTCATTGATCATATG	0.224	1.43	-1.02	-0.577	4.06	5.55	4.64	5.76	0.566	3.55
CCTAGCAGGCCAGGGTCACTCAGGCATTTCGCTT	-0.00567	0.705	-1.33	-1.04	0.362	2.21	-0.351	2.78	-0.431	2.47
CCTTACGGGTCACGAGGTTATCGCACGACGAGCG	4.34	5.24	1.36	0.803	3.23	4.75	0.615	6.45	0.798	4.5
TCGAGTAGGTTACCAATGGGTCATTCAGCTTTCT	3.45	2.82	0.364	-0.28	1.39	1.88	-0.563	2.5	-0.538	1.77
ACTAGCAGGCCATGGGTCACTCAAGATTAGTCCG	0.912	2.7	-0.371	-0.346	0.473	0.85	-0.43	1.56	-0.392	1.94
GCGACTAGGGCATCAGCAGGTTACCATAACTTAA	4.76	3.7	-0.562	-0.523	0.128	-0.0606	-0.519	0.482	-0.519	1.13
AGGACGAGGGCACGCTGAGTTGATAGCAGAGTAG	2.52	2.08	-0.0685	-0.533	0.511	1.31	0.265	0.618	-0.58	2.68
TGTCCAAGTTCAAAGGTAACGTAAGTATCCACAC	-0.319	1.81	1.26	1.32	1.85	4.87	3.45	5.04	0.541	3.42
GCGACTGGGGCAAAGCAGGTTAGCATAAGGTTGG	4.21	3.26	-0.633	-1.6	-0.037	-0.216	-0.676	0.00756	-0.55	0.773
GCGACTGGGGCAAAGCAGGTTAACATAAGGTTGG	4.62	3.42	-0.747	-0.874	0.353	0.721	-0.496	1.1	-0.822	1.05
ATCTCTAGGTAACCAAGTTAAGTGAATGCCGAAC	3.43	2.78	0.758	1.07	0.347	0.282	0.739	0.368	1.13	0.317
CCTGCTAGGTGAATGGTCAGCTAAAGCAGCTCGC	3.48	2.62	-0.739	-1.37	-0.377	-0.698	-0.722	-0.44	-1.03	1
CCTAACGGGTCAAGGTTATAGCACGGGTGGTACG	0.873	2.74	-0.204	-0.102	2.32	2.84	0.496	3.76	1.14	3.9
CTACCAAGGTTAACAAGGTCGTTGATTACTATTC	1.98	1.78	0.186	0.431	1.25	4.32	8.81	3.19	0.369	2.81
GCTGCTAGATCAGGTTGGTCAGCTAACGGGTACG	-0.422	-0.787	-0.302	-0.87	-0.314	-0.686	-0.557	-0.344	-1.48	-0.392

Sequence	PBM binding z-score [1]	PBM binding z-score [2]	PBM binding z-score [3]	PBM binding z-score [4]	PBM binding z-score [5]	PBM binding z-score [6]	PBM binding z-score [7]	PBM binding z-score [8]	PBM binding z-score [9]	PBM binding z-score [10]
GCGACTGGGGCAAAGCAGGATACCATAAGGTTGG	4.62	3.04	-0.478	-1.16	-0.484	-0.583	-0.738	-0.211	-0.407	0.604
GCATATAGGTTATACAAGGTGAAAGTCCGATTGT	4.93	4.04	0.859	0.875	1.26	2.26	0.302	2.49	0.937	1.6
ATCACTAGGTAAAAGTTCAGTGAATCCCGAGGAT	3.38	4.52	1.04	1.36	1.02	2.08	1.55	1.9	1.02	2.49
TCTAGCAGGCCGGAGGGTCACTCAAGAGGTACGG	0.524	-0.0805	-0.889	-1.31	0.278	0.98	-0.311	1.65	-0.429	1.74
CCTTACGGGTCTCGAGGTTATAGCACGACGAGCG	-0.507	0.298	-0.399	-0.982	0.167	0.396	-0.353	0.806	-0.452	0.666
GGAACGAGGGCAAGTTGCTAGCAGAGTTTGATGG	3.85	2.46	-0.00966	-0.739	-0.336	0.59	0.303	0.0596	-0.257	2.52
ACTATGAGTTGACTTAGGGCAACCGATACGACGC	0.0745	0.378	0.38	1.61	0.141	0.608	0.888	1.09	0.486	0.974
ATCTCTAGGTAAAGATAATTCAGTGAATGCAAAT	2.32	1.93	1.06	1.29	0.141	0.14	0.504	0.441	1.38	-0.0226
TCTTGTAGATCAATCGAGGTTAAGAAAGTGCGCT	1.91	1.31	0.666	0.595	0.306	2.74	0.235	1.75	0.262	0.661
CTACCAAGGTGAACGAGGTCGTTGATTACTATTC	2.17	2.89	0.126	-0.713	0.838	3.54	2.67	2.7	0.278	2.3
ATCTCTACGTAAAGTTCAGTGAAAGATCGATAGA	-0.332	0.634	1.64	1.55	1.75	1.93	1.97	1.39	1.12	3.02
GATACATGGTCAAGGCCAGAGTACGCGTATTGAT	0.0376	0.621	-0.439	0.11	-0.243	-0.158	-0.13	-0.204	-0.125	1.25
CGTTCAAGGTCAGAGAGGTCAGTGAATGCCGAGT	3.67	4.41	1.75	1.56	5.16	6.25	12.2	5.57	2.45	5.45
AGAATGATGTTACCAAAGATCAGGGAAACGCTTG	-0.0632	0.0152	0.508	0.116	-0.153	-0.39	-0.411	0.018	0.147	-0.129
ACTATTAGTTGAGACGAGGGCAAGCGATAGGTTG	0.296	0.365	0.712	0.625	0.663	1.05	0.306	0.73	0.56	0.659
TGTCAAAGTTCAAAGGTAAGGTAAGTATCCACAC	0.662	4.2	2.56	2.04	6.17	5.8	5.17	6.32	2.15	5.2
TAGCCTAGGTCAGATCGGGCCAGTACACGCTATA	0.552	1.62	-0.751	-0.825	0.487	1.33	-0.37	0.937	-0.817	3.22
ATCGAAAGGTCGAAGGTAAGTATACCCACCCGAA	-0.0708	1.49	0.751	0.919	0.93	2.6	0.149	3.27	0.263	3.59
AATACAGGGTCACTAGGCCAGAGTCGGTACGAAT	4.04	5.73	1.74	1.6	2.69	3.08	0.172	4.13	1.14	4.1
AGAATGAGGTTACCAAAGATCAGGGGAACGCTTG	3.68	3.55	0.871	0.161	0.699	1.59	-0.0783	2.04	0.232	2.18
GCGACTGCGGCAAAGCAGGTTACCATAAGGTTGG	-0.386	-0.26	-0.756	-1.23	-0.726	-0.186	-0.666	0.143	-1.11	-0.06
CAAACTAGGACACCGGAAGGTCAAAGTCCGCATG	6.39	6.49	2.4	2.63	2.78	3.89	1.68	4.36	1.36	3.59
CCAGACAGGTGTGAAGGTAACTCAGCCTCGATTA	-0.0821	-0.409	-1.46	-0.767	0.376	-0.386	0.146	-0.273	0.322	-0.103
ACTAGTTGGTCGGCTGAGGTCACACACAATTCGG	0.828	2.09	0.508	0.979	2.33	5	2.11	4.72	1.23	3.08
